In PubChem BioAssay (NCI):
The panel holds about 83,000 compounds, 20% with a hit somewhere; the sample as a whole holds those more often.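 Method: cells in 96-well plates; compound added at one concentration; 48 h incubation; percent growth measured; values under 10 scored active.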 Active and inactive are the calls of the source.

system: HL-60(TB) leukemia; test: NCI-60 one-dose screen, 48 h (100 = growth as untreated, 0 = no growth, -100 = all killed); settings: 10 µM unless noted

Structure (SMILES)	growth
O=C(N/N=C/c1ccc(O)cc1O)c1ccc(Nc2ccnc(C(F)(F)F)c2)cc1	44.1% (inactive)
CN1CCN(c2ccc3nc(-c4ccc5nc(-c6ccc(C(F)(F)F)cc6)[nH]c5c4)[nH]c3c2)CC1	23.9% (inactive)
CN(C)c1nc(-c2ccco2)n2nc(-c3ccco3)cc2n1	97.3% (inactive)
Cc1ccc(S(=O)(=O)N/N=C/C2(c3ccccc3)CC2)cc1	98.7% (inactive)
CCCCCCOc1ccc(/C=C/C(=O)c2ccc(B(O)O)cc2)cc1	18.5% (inactive)
FC(F)(F)c1cn(CC2CNC2)c2ncnc(Cl)c12	73.5% (inactive)
CN1C(N2CCN(S(=O)(=O)c3ccccc3)CC2)=NS(=O)(=O)c2ccccc21	116% (inactive)
COc1ccc(-c2cc(-c3cccnc3)nc3sc4c(=O)n(-c5ccc(C)cc5)cnc4c23)cc1OC	107% (inactive)
COc1ccc2nc3cc(Cl)ccc3c(Nc3ccc(O)c(CN4CCCC4)c3)c2c1	-51% (active)
Nc1ccc(-c2ccc(-c3ccccc3N)c3[nH]c4ccccc4c23)cc1	5.47% (active)
CC(=O)c1cnc2ccc(-c3cc(Cl)c(O)c(Cl)c3)nc2c1NC1CCC(CN(C)C)CC1 (stereo not given)	-14.8% [2.5 µM] (active)
C/C(=C(/c1ccc(O)cc1)c1ccc(OCCN(C)C)cc1)c1ccccc1	76% (inactive)
COc1ccc(/C=C/C(=O)c2cc(OC)c(OC)c(OC)c2)cc1OCC(=O)Nc1nc2ccc(OC(F)(F)F)cc2s1	6.61% (active)
COc1cc(C(=O)N2CCN(C(=O)c3ccco3)CC2)c(N)cc1OCc1ccccc1	99.8% (inactive)
Cc1ccc(NS(=O)(=O)c2ccc3c(c2)C(=O)CC(c2ccc(C(=O)C(C)C)cc2)N3)cc1C (stereo not given)	61.4% (inactive)
COCCCOc1cc(C[C@@H](C[C@H](N)[C@@H](O)C[C@H](C(=O)NCC(C)(C)C(N)=O)C(C)C)C(C)C)ccc1OC	111% (inactive)
O=C1COCCN1c1ccc(NCc2cn(Cc3ccc(F)cc3)c3ccccc23)cc1	86.9% (inactive)
COC(=O)[C@@H]1[C@H](O)[C@H](C)[C@H](O)[C@@](C)(O)/C=C\C=C(C)C(=O)Nc2c(C)c(OC(C)=O)c3c(c2O)C(=O)C(C)=C2OCOC(=C23)C(C)=C[C@@](C)(O)[C@H](O)[C@@H](C)[C@H]1OC(C)=O	71.2% (inactive)
COc1cc(F)c(-c2nc3c(C)cccc3n2Cc2c(F)cccc2F)c(F)c1	78.8% (inactive)
COc1ccc(-c2nc3ccc(-c4nc5ccc(N6CCN(C)CC6)cc5[nH]4)cc3[nH]2)cc1OC	49.1% (inactive)

Structure (SMILES)	growth
Brc1ccccc1Nc1ccc2nnc(-c3ccncc3)n2n1	96.4% (inactive)
O=C(Cc1ccc([N+](=O)[O-])cc1)Oc1ccccc1	105% (inactive)
O=[N+]([O-])c1cc2ncccc2c2ncccc12	88.1% (inactive)
O=C(CC(C(=O)c1ccccc1)N1CCOCC1)c1ccccc1 (stereo not given)	55.4% (inactive)
CN(C)CCCN1c2ccccc2CCc2ccccc21	91.4% (inactive)
NC1CCC(Nc2nc(NCc3cc(Cl)ccc3O)c3ncn(C4CCCC4)c3n2)CC1 (stereo not given)	-41.1% (active)
CCCC(C(=O)OCC)C(C)OC(=O)OCC (stereo not given)	87.8% (inactive)
O=C(Oc1cccc2cccnc12)c1ccccc1	93.7% (inactive)
CC(C)=CCc1cc(O)c(O)c2oc3cc(O)cc(O)c3c(=O)c12	103% (inactive)
Cc1cccc(NC(=O)CSc2nc3ccccc3[nH]2)c1	101% (inactive)
O=C1/C(=C/c2ccc(Cl)cc2)CCC/C1=C\c1ccc(Cl)cc1	83% (inactive)
COc1cccc(CCC2C(=O)CCCC2=O)c1	87.2% (inactive)
Cn1ccnc1CN1CCSC(C(=O)Nc2ccccc2)C1 (stereo not given)	88.6% (inactive)
C[C@@H]1COCCN1c1cc(C2([S@](C)(=N)=O)CC2)nc(-c2ccnc3[nH]ccc23)n1	-9.62% (active)
Cc1nc2ccc(Cl)cc2n1C	101% (inactive)
O=c1c2cc(F)ccc2sc2c(NCCN3CCCC3)nc3ccccc3c12	91.9% (inactive)
C=C(C)[C@@H]1CC[C@]2(C(=O)O)CC[C@]3(C)[C@H](CC[C@@H]4[C@@]5(C)C[C@@H](CC#Cc6ccccc6)C(=O)C(C)(C)[C@@H]5CC[C@]43C)[C@@H]12	3.03% (active)
CN(C)CCCC1(c2ccc(F)cc2)OCc2cc(-c3ccc4cc[nH]c4c3)ccc21 (stereo not given)	27.6% (inactive)
COc1cc2c(c(OC)c1OC)C(=O)N[C@@H]1[C@@H](O)[C@@H](O)[C@H](O)C[C@@H]21	99.3% (inactive)
C1CCN(c2nc(N3CCCCC3)nc(N3CCOCC3)n2)CC1	112% (inactive)
